Screening results as filed in PubChem.
Shown are actives, neighbours in structure and some others; about 2.5% of the full set was active somewhere.
NSD2 HMT inh – NSD2 histone methyltransferase inhibitors, primary screen, biochemical, AlphaScreen, single concentration, set 2; 0.54% of 310,000 active; inhibition, % at 12.5 µM; Histone-lysine N-methyltransferase NSD2 (Homo sapiens), O96028; NSD2 peptide methylation, 120 min; in the data active means inhibition above about 50%
Ecoli rRNA inh – reduced GFP signal of wild-type E. coli, primary screen, bacterial rRNA inhibitor project, GFP/RFP fluorescence, OD600, single point; GFP signal change (wild-type ribosome), % (concentration not given with the values); E. coli WT GFP vs humanized-ribosome RFP mutants, 24 h; stronger effect = lower value; DMSO median 0, no signal -100; 1.6% of 350,000 active;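 active means significant combined selectivity score with lowered wild-type GFP, culture density cut under 30%, mutant RFP and density less affected; inactive means any of these conditions unmet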
Casp6 inh – human caspase-6 inhibitors, primary screen, biochemical, VEID-R110 fluorescence, single point, set 2; P55212; purified caspase-6, Z-VEID-R110 cleavage fluorescence; inhibition, % at 12.5 µM; 0.53% of 350,000 active;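 active means mean inhibition across replicates at least about 35%, with every replicate also reaching that limit, limit read from the data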;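 further: 0% = median of neutral control wells and 100% = no fluorescence left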
RAD52 inh – RAD52 DNA annealing inhibitors, primary screen, biochemical, FRET, single point, set 2. recombinant RAD52 DNA annealing, FRET fluorescence. inhibition, % at 18.7 µM. 0.46% of 360,000 active;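 active means every replicate showing at least 50% inhibition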
MLL AF4-AF9 inh – inhibitors of AF4 peptide binding to AF9, primary screen, biochemical, AlphaScreen, biotin-AF4 peptide, FLAG-AF9, single point; AID 651704, 2012; inhibition, % at 10 µM; 0.47% of 350,000 active; Protein AF-9 (Homo sapiens), P42568;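 active means every replicate reaching a set inhibition limit, whatever the replicate mean, cut at about 25% in these data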;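 further: 0% = plate neutral control median and 100% = total signal loss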
Target sequence (P42568 whole entry, looked up): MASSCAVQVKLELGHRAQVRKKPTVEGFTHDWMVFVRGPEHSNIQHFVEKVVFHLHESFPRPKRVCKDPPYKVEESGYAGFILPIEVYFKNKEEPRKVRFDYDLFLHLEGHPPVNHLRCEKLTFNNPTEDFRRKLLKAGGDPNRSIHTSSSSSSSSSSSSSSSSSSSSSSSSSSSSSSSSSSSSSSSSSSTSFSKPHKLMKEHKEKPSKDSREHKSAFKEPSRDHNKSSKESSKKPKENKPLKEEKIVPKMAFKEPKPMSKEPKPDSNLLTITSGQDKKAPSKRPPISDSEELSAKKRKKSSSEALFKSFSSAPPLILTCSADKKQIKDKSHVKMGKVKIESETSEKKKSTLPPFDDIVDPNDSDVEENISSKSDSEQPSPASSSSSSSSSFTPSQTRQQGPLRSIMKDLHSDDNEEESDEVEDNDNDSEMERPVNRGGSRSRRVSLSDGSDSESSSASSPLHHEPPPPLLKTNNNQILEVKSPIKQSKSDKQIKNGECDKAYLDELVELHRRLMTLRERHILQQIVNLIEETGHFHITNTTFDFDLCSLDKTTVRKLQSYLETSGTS
* marks the source's active call; other numbers are inactive results; x = no result shown; ! = repeats disagree.

SMILES	NSD2 HMT inh	Ecoli rRNA inh	Casp6 inh	RAD52 inh	MLL AF4-AF9 inh
Cc1noc(C)c1S(=O)(=O)Nc1ccc2c(c1)C(=O)N([C@@H](C)CO)C[C@H](C)[C@@H](CN(C)C)OCCCC[C@H](C)O2	x	3	-5	-15	-3
COc1cccc(NC(=O)N2[C@@H]3CNC[C@H]2C3c2ccc(-c3cccc(OC)c3)cc2)c1 (some centres undefined)	x	-61	2	66*!	4
COCC(=O)N1CC2(C1)[C@@H](c1ccc(-c3ccc(F)cc3)cc1)[C@H](CO)N2C(C)=O	x	-1	x	5	x
Cc1onc(-c2ccccc2Cl)c1C(=O)N[C@@H](C)c1ccccc1	-3	-21*	-6	-1	-8
Nc1ccc(S(=O)(=O)Nc2nc3ccccc3o2)cc1	6	7	62*	-14	2
Cn1c(=O)c(C#N)c(-c2ccc(F)cc2)c2cc(C(=O)c3cc(Cl)cc(Cl)c3O)cnc21	x	-28*	-2	-16	4
CCCc1nc2ccc(Br)cn2c1Cc1ccccc1	x	-1	3	-8	2
O=C(CSc1nnc2ccccn12)NC(=O)c1ccccc1Cl	1	2	39*	-12	-3
CCC(C)NCCOc1ccc(C(C)(C)c2ccccc2)cc1 (centres undefined)	8	-53*	2	17	5
O=C1Nc2ccccc2C(=O)N2C[C@@H](O)C[C@H]12	-1	11	7	-2	49*
Cc1cccc(Nc2c(F)c(F)c(F)c(F)c2C(=O)O)c1	1	-30*	1	-20	1
C[C@@H]1CCCCO[C@H](CN(C)Cc2ccc(C(F)(F)F)cc2)[C@H](C)CN([C@@H](C)CO)C(=O)c2cc(NC(=O)c3ccccc3)ccc2O1	x	4	0	-15	1
COc1ccc(CC(N)c2csc(NC(=O)Nc3cc(OC)ccc3OC)n2)cc1 (centres undefined)	3	-64	6	-22	31*
Nc1ccc(N=Nc2ccc(O)cc2)c(N)n1	18	-16*	4	-7	7
COc1ccc([C@@H]2CC=C(C(=O)O)[C@H](c3ccc(C(C)(C)C)cc3)N2S(=O)(=O)c2ccc(C)cc2)cc1OC	x	-20*	0	-18	0
Cc1ccc(S(=O)(=O)N(C)C[C@H]2Oc3ccc(NC(=O)CCN4CCOCC4)cc3CC(=O)N([C@H](C)CO)C[C@@H]2C)cc1	x	2	-1	11	3
O=C(c1ccc(Cl)cc1)N1CCc2c([nH]c3ccccc23)C1C(F)(F)F (centres undefined)	x	-21*	2	-16	5
O=C(O)[C@@H]1[C@@H](CO)[C@@H]2Cn3c(ccc(/C=C/c4ccccc4)c3=O)[C@@H]2N1Cc1ccc2c(c1)OCO2	x	0	50*	-60	-9
C[C@H](CO)N1C[C@H](C)[C@@H](CN(C)CC2CCCC2)Oc2cc(C#CC(C)(C)O)ccc2S1(=O)=O	x	0	2	8	0
O=CN/N=C/c1c(O)ccc2ccccc12	-5	-20*	-3	-135	-5
Cc1ccc(S(=O)(=O)N(C)C[C@@H]2OCCCC[C@H](C)Oc3ccc(NC(=O)Nc4cccc5ccccc45)cc3C(=O)N([C@H](C)CO)C[C@@H]2C)cc1	x	6	3	6	2
O=C(c1ccccc1F)N(Cc1ccccc1)C1CCS(=O)(=O)C1 (centres undefined)	-1	x	x	x	x
O=C(CSc1nc2ccc([N+](=O)[O-])cc2[nH]1)NCCc1ccccc1	17	-28*	3	5	1
CCOc1cc(C(N)=O)cc(Cl)c1OCc1ccccc1	-4	-33	-3	-9	-2
Cc1noc(C)c1S(=O)(=O)Nc1ccc2c(c1)C(=O)N([C@H](C)CO)C[C@@H](C)[C@H](CN(C)Cc1ccncc1)OCCCC[C@@H](C)O2	x	4	2	9	-4
SMILES	NSD2 HMT inh	Ecoli rRNA inh	Casp6 inh	RAD52 inh	MLL AF4-AF9 inh
O=C(NC(=O)c1ccccc1)Nc1ccc(-c2cnco2)cc1	0	16	3	-15	-1
O=C(COC(=O)c1cccs1)Nc1cccc(S(=O)(=O)NC2=NCCCCC2)c1	1	4	-6	-1	-11
Cc1c(CCOC(=O)c2ccc(Cl)cc2Cl)sc[n+]1CC(=O)c1ccccc1	26	-62	1	37	9
C[C@H](CO)N1C[C@H](C)[C@H](CN(C)Cc2ccc3c(c2)OCCN3C)OCc2ccccc2-c2ccccc2C1=O	x	0	-1	2	16
COc1ccc(NC(=O)N(C)C[C@@H]2OCc3ccccc3-c3c(n(C)c4ccccc34)C(=O)N([C@@H](C)CO)C[C@@H]2C)c(OC)c1	x	-3	1	8	6
Nc1c(C(=O)OCC(=O)Nc2ccccc2Br)[nH]c(=O)[nH]c1=O	2	9	1	-21	-3
CC(C)n1cnc2c(NCc3ccccc3)cc(Cc3ccc(F)cc3)cc21	x	-21*	-6	9	8
C=CCn1c2ccccc2n2nc(C)c(=O)nc12	2	x	x	x	x
O=C(Nc1nc2ccc(F)cc2s1)c1ccc([N+](=O)[O-])o1	4	-26*	-1	3	-3
COc1ccc(C(=O)C2CCCN(C(=O)c3noc4c3CCCC4)C2)c(C)c1 (centres undefined)	-4	-15	5	-10	-1
CCC(c1ccccc1)C(CC)c1cc(O)c(O)c(O)c1 (centres undefined)	17	-26*	17	-7	-2
COc1ccc2nc(-c3ccco3)c(-c3ccco3)nc2c1	-6	-5	47*	-63	-38
Nc1cc(=O)[nH]c(N)n1	x	-13*	-2	-5	-3
COc1ccc2c3c([nH]c2c1)[C@@H](CO)N(C(=O)NC(C)C)CC31CN(C(=O)c2cccnc2)C1	x	-3	0	-15	2
CCOC(=O)C1=C(C)NC(C)=C(C(=O)OCC)C1C(=O)OCC(=O)NC(C)c1ccccc1 (centres undefined)	-7	1	46*	-12	-2
Cc1nonc1OCCN1CCN(c2ccc([N+](=O)[O-])cc2)CC1	1	-23*	1	-11	4
COc1ccc2c3c(n(C)c2c1)[C@@H](CO)N(C(=O)c1cccnc1)CC31CN(S(C)(=O)=O)C1	x	1	1	18	-1
COc1ccc(-c2c(C(=O)c3ccccc3)[nH]c(N)c2C(N)=O)cc1OC	x	7	0	0	0
